Sampled rows, rich in hits. Any-hit rate of the full collection: about 1.1%.
NCOA2 inhibitor – inhibits human steroid receptor coactivator 2. Q15596. HEK293 GAL4-SRC2 luciferase reporter, luminescence. inhibition, % at 9 µM. hit rate 0.17% among 370,000. AID 651957;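 active means inhibition above the mean inhibition of all tested compounds plus 3 SD, set per campaign, cut at about 52% in these data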;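 further: 0% = DMSO treated cells and 100% = cells given Gossypol at 36 µM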
NR5A2 inv ag – inverse agonists of human LRH-1 (NR5A2); O00482; HEK293T StAR-luciferase reporter, LRH-1 transfected, 24 h; inhibition, % at 3.6 µM; hit rate 0.13% among 360,000; AID 602396;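 active means inhibition above the mean inhibition of all tested compounds plus 3 SD, cut at about 73% in these data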;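 further: 0% = DMSO wells and 100% = reporter-only cells lacking LRH-1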
NCOA3 inh – inhibits human SRC3 coactivator. Q9Y6Q9. HEK293 GAL4-SRC3 luciferase reporter, luminescence. inhibition, % at 3.6 µM. hit rate 0.17% among 360,000. AID 588352;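 active means inhibition above a per-campaign cutoff, the mean of all compounds plus 3 SD, cut at about 60% in these data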;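 further: 0% = DMSO-treated cells and 100% = gossypol-treated cells at 36 µM; higher means less SRC3-driven luciferase light from the GAL4 reporter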
SRC1 inh – inhibitors of human steroid receptor coactivator 1 (SRC1); Q15788; HEK293 GAL4-SRC1 luciferase reporter, luminescence; inhibition, % at 3.6 µM; hit rate 0.12% among 360,000; AID 588354;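 active means inhibition above the campaign mean plus 3 SD, with each screening campaign given its own cutoff, cut at about 60% in these data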;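 further: 0% = DMSO treated cells and 100% = gossypol at 36 µM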
GalR3 antagonist – human GalR3 antagonism; AID 651719; HEK293 GalR3-CNG cAMP membrane potential fluorescence; galR3 body fused to GalR1 C-terminus; inhibition, % at 3 µM; hit rate 0.44% among 360,000;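 active means inhibition above the screen-wide average plus 3 SD, cut at about 13% in these data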;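 further: forskolin and galanin both at EC90 stimulate the cells; cAMP rise reported by CNG channel membrane potential dye signal; 0% = forskolin plus galanin with DMSO and 100% = forskolin alone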
NR2F2 inh – inhibitors of human COUP-TFII (NR2F2) | P24468 | HEK293T NGFI-A luciferase reporter, luminescence | inhibition, % at 8.6 µM | hit rate 0.7% among 370,000;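 active means inhibition above a per-plate cutoff, mean inhibition of test wells between control levels plus 3 SD, cut at about 38% in these data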;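 further: cells cotransfected with COUP-TFII expression vector driving the NGFI-A reporter; 0% = median of COUP-TF2 test wells and 100% = reporter-only cells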
Gal4-VP16 ctr – counter-screen for COUP-TFII antagonists: inhibitors of VP16; shares compounds with NR2F2 inh; HEK293 Gal4-VP16 luciferase reporter, luminescence; inhibition, % at 8.5 µM; hit rate 25% among 2,500; AID 687007; in the data active means inhibition above about 13%
COUP-TFII conf – COUP-TFII (NR2F2) inhibition, confirmation assay; shares compounds with NR2F2 inh; HEK293 NGFI-A luciferase reporter, luminescence; inhibition, % at 8.5 µM; hit rate 45% among 2,500;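 active means mean inhibition over three repeats above a set limit taken from the earlier primary screen, cut at about 38% in these data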;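 further: 100% = cells given the luciferase reporter alone without the COUP-TF2 vector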
Numbers without * were called inactive.

Screening Cc1cc(C)cc(-n2ncc3c2CCCC3NC(=O)c2cc(C)n(C)n2)c1 (configuration not stated) returned NCOA2 inhibitor 1.5, NR5A2 inv ag -8.4, NCOA3 inh -14.8, SRC1 inh 3.0, GalR3 antagonist -0.7 and NR2F2 inh 7.5.
O=C(COC(=O)c1ccc[nH]c1=O)Nc1ccc(N2CCCCC2)cc1 was read as NCOA2 inhibitor 87.4*, NR5A2 inv ag 47.9, NCOA3 inh 50.1, SRC1 inh 50.8, GalR3 antagonist -2.5, NR2F2 inh 86.1*, Gal4-VP16 ctr 76.9* and COUP-TFII conf 71.1*.
`CC(C)CCNC(=O)C1CCN(c2cncnc2)CC1` gave NCOA2 inhibitor -12.0 and NR2F2 inh 6.7.
`CC(C)(C)OC(=O)NCc1ccccc1/C=C/S(=O)(=O)NCCc1ccccc1` gave NCOA2 inhibitor 8.7 and NR2F2 inh 0.1.
For Cc1ccccc1C(=O)N1CCC(C(=O)Nc2ccc(C)c(S(=O)(=O)N3CCCCC3)c2)CC1 the results were NCOA2 inhibitor 16.3, NR5A2 inv ag 11.2, NCOA3 inh 19.9, SRC1 inh -0.9, GalR3 antagonist -7.2, NR2F2 inh 41.6*, Gal4-VP16 ctr -6.2 and COUP-TFII conf 13.1.
Screening COC(=O)c1cn(-c2ccc3c(c2)[C@@]2(CC(=O)N(C)C2c2ccccc2)C(=O)N3CC(C)C)nn1 (some centres not stated) returned NCOA2 inhibitor -11.9 and NR2F2 inh -10.7.
`CCCNC(=O)c1ccc(N2CCC3(CC2)CC(c2cccc(Br)c2)=NO3)c([N+](=O)[O-])c1` gave NCOA2 inhibitor 35.4, NR5A2 inv ag 11.7, NCOA3 inh 19.2, SRC1 inh 8.1, GalR3 antagonist -9.8, NR2F2 inh 54.0*, Gal4-VP16 ctr 1.3 and COUP-TFII conf 27.7.
For CCCN1CCS(=O)(=O)N(Cc2cn(Cc3ccc(OC)cc3)nn2)C(C(=O)OC)C1 (configuration not stated) the results were NCOA2 inhibitor -2.9 and NR2F2 inh -14.5.
Screening O=C(NC1CCCCN(Cc2ccc(OC(F)(F)F)cc2)C1=O)c1ccc2ccccc2c1 (configuration not stated) returned NCOA2 inhibitor 13.6 and NR2F2 inh 15.6.
`COC(=O)c1cccc(OCC(C)CN2CCC(C(O)(c3ccccc3)c3ccccc3)CC2)c1` (configuration not stated) gave NCOA2 inhibitor -0.8 and NR2F2 inh 3.4.
Screening c1ccc(-c2nc(N3CCCCCC3)c3ccccc3n2)nc1 returned NCOA2 inhibitor 18.0, NR5A2 inv ag 94.2*, NCOA3 inh 25.1, SRC1 inh -3.7, GalR3 antagonist -4.8, NR2F2 inh 38.3*, Gal4-VP16 ctr 0.1 and COUP-TFII conf 36.6.
Screening Fc1ccccc1-c1n[nH]c(=S)n1N=Cc1ccc(OCc2ccccc2)cc1 returned NCOA2 inhibitor -41.2 and NR2F2 inh -19.1.
S=C(NCc1ccccc1)Nc1cccc2cnccc12 was read as NCOA2 inhibitor 7.4, NR5A2 inv ag 26.5, NCOA3 inh 14.7, SRC1 inh -12.8, GalR3 antagonist -8.0, NR2F2 inh 57.3*, Gal4-VP16 ctr 10.7 and COUP-TFII conf 36.0.
For O=C(Nc1ccc2c(c1)Cc1ccccc1-2)NC1CCCCN(Cc2cccc(Cl)c2)C1=O (configuration not stated) the results were NCOA2 inhibitor -11.2 and NR2F2 inh -7.5.
For Cc1cccc(-n2c(N)cc(=O)[nH]c2=S)c1 the results were NCOA2 inhibitor 8.8, NR5A2 inv ag 0.9, NCOA3 inh -0.7, SRC1 inh 6.6, GalR3 antagonist -0.6 and NR2F2 inh -16.0.
For CC(=O)Nc1ccc(S(=O)(=O)N2CCN=C2SCc2ccc([N+](=O)[O-])cc2)cc1 the results were NCOA2 inhibitor 15.6, NR5A2 inv ag 21.1, NCOA3 inh 26.9, SRC1 inh 13.2, GalR3 antagonist -3.3, NR2F2 inh 48.0*, Gal4-VP16 ctr 1.4 and COUP-TFII conf 22.3.
Screening CNC(=O)[C@@H]1CC=C[C@@H]2CCN(c3ccccc3)C(=O)[C@@H]21 returned NR2F2 inh -12.9.
For COc1ccc(C(=O)C2(C(=O)Nc3cc(C)cc(C)c3)CC(c3ccccc3C(F)(F)F)=NO2)cc1 (configuration not stated) the results were NCOA2 inhibitor 10.8 and NR2F2 inh -13.8.
`Cc1sc2ncnc(SCC(=O)N3CCC(c4noc5ccc(F)cc45)CC3)c2c1C` gave NCOA2 inhibitor -21.6, NR5A2 inv ag -9.4, NCOA3 inh 15.6, SRC1 inh 6.0, GalR3 antagonist -2.6 and NR2F2 inh 16.7.
`S=C(Nc1cc(Cl)cc(Cl)c1)NC(c1ccccc1)c1ccccc1` gave NR2F2 inh 56.5*, Gal4-VP16 ctr 4.4 and COUP-TFII conf 34.1.
`CC(Cl)C(=O)N1CCC(C(=O)NCC2COc3ccccc3O2)CC1` (configuration not stated) gave NCOA2 inhibitor -12.5 and NR2F2 inh -4.1.
Cc1onc(-c2ccccc2)c1C(=O)NNC(=O)c1ccccc1Br was read as NCOA2 inhibitor -15.8, NR5A2 inv ag 10.0, NCOA3 inh 7.2, SRC1 inh 8.5, GalR3 antagonist -6.8 and NR2F2 inh 12.0.
`Cc1ccc(NC(=O)c2cc(-c3cc(Cl)ccc3C)n[nH]2)cc1NS(C)(=O)=O` gave NCOA2 inhibitor 7.4, NR5A2 inv ag 29.7, NCOA3 inh 4.7, SRC1 inh 21.9, GalR3 antagonist 8.6, NR2F2 inh 50.3*, Gal4-VP16 ctr -6.4 and COUP-TFII conf 40.8*.
O=C(c1ccco1)N1CCN=C1SCc1ccc(F)cc1 was read as NCOA2 inhibitor -2.4, NR5A2 inv ag 7.2, NCOA3 inh 12.3, SRC1 inh -0.3, GalR3 antagonist -1.6, NR2F2 inh 57.6*, Gal4-VP16 ctr -4.6 and COUP-TFII conf 0.6.
For COc1ccc(NC(=O)CSc2nnc(-c3cccc(O)c3)o2)cc1 the results were NCOA2 inhibitor -10.9, NR5A2 inv ag 21.7, NCOA3 inh 4.0, SRC1 inh 4.0, GalR3 antagonist -11.4 and NR2F2 inh -9.7.
CCCCCc1ccc(OCCCC[n+]2ccc(C)cc2)c(CCCCC)c1 was read as NCOA2 inhibitor -16.8, NR5A2 inv ag 42.3, NCOA3 inh 11.6, SRC1 inh -1.2, GalR3 antagonist 6.5, NR2F2 inh 56.3*, Gal4-VP16 ctr 20.6* and COUP-TFII conf 31.9.

Assay outcomes (PubChem)
